# Test results as given in publication PMC5489143, “One ligand, two regulators and three binding sites: How KDPG controls primary carbon metabolism in Pseudomonas”.
# Target: T1, RccR-His (Pseudomonas fluorescens SBW25, UniProt A0ACD4XSS6 1-288)
# Assay: SPR (ReDCaT); SPR ReDCaT, 10 mM HEPES pH 7.4, 300 mM NaCl, 3 mM EDTA, 0.05% Tween-20, 25 C; high values mean tight binding
# Details: protein: recombinant; tags: C-terminal His (pET42b), not removed; chain copies: 2; label: captured on SA chip through 20-nt ReDCaT single-stranded 3' overhang of strand 2; dsDNA, one strand shown
row,Sequence,binding signal
1,ATGTAGGGTCCGCCGAAGACCACTACCT,3.18 %Rmax
2,CTTGTAGTTAATTTTTCGTCACCCGTCATA,8.34 %Rmax
3,CTTGTAGTATAACTACAAGCTTGCTACATC,158 %Rmax
4,TATGTAGTGAGCAAAAATAATCACTACATA,59.1 %Rmax
5,CTTGTGTAGTTTTACTACTCGTATATACAT,126 %Rmax
6,CATGTAGTATGCCCAACCGTGCACTACATA,55.1 %Rmax
7,AATGTAGCCCCTTTTTTCAGCCCCTACATG,6.22 %Rmax
8,CGGTAGTAGTGCGCAACTTTCTACTACAAA,35.9 %Rmax
9,GATGTAGTGCTTGAAAAAAAGCACTACAAA,82.8 %Rmax

# Target: T1, RccR-His
# Assay: SPR (ReDCaT); KDPG 0 uM; SPR ReDCaT, 10 mM HEPES pH 7.4, 300 mM NaCl, 3 mM EDTA, 0.05% Tween-20, 25 C; high values mean tight binding
# Details: protein: recombinant; tags: C-terminal His (pET42b), not removed; chain copies: 2; label: captured on SA chip through 20-nt ReDCaT single-stranded 3' overhang of strand 2; dsDNA, one strand shown
row,Sequence,binding signal
1,CTTGTAGTATAACTACAAGCTTGCTACATC,161 %Rmax
2,CTTGTGTAGTTTTACTACTCGTATATACAT,121 %Rmax
3,GATGTAGTGCTTGAAAAAAAGCACTACAAA,67.2 %Rmax

# Target: T1, RccR-His
# Assay: SPR (ReDCaT); KDPG 1 uM; SPR ReDCaT, 10 mM HEPES pH 7.4, 300 mM NaCl, 3 mM EDTA, 0.05% Tween-20, 25 C; high values mean tight binding
# Details: protein: recombinant; tags: C-terminal His (pET42b), not removed; chain copies: 2; label: captured on SA chip through 20-nt ReDCaT single-stranded 3' overhang of strand 2; dsDNA, one strand shown
row,Sequence,binding signal
1,CTTGTAGTATAACTACAAGCTTGCTACATC,152 %Rmax
2,CTTGTGTAGTTTTACTACTCGTATATACAT,116 %Rmax
3,GATGTAGTGCTTGAAAAAAAGCACTACAAA,104 %Rmax

# Target: T1, RccR-His
# Assay: SPR (ReDCaT); KDPG 10 uM; SPR ReDCaT, 10 mM HEPES pH 7.4, 300 mM NaCl, 3 mM EDTA, 0.05% Tween-20, 25 C; high values mean tight binding
# Details: protein: recombinant; tags: C-terminal His (pET42b), not removed; chain copies: 2; label: captured on SA chip through 20-nt ReDCaT single-stranded 3' overhang of strand 2; dsDNA, one strand shown
row,Sequence,binding signal
1,CTTGTAGTATAACTACAAGCTTGCTACATC,125 %Rmax
2,CTTGTGTAGTTTTACTACTCGTATATACAT,86.8 %Rmax
3,GATGTAGTGCTTGAAAAAAAGCACTACAAA,119 %Rmax

# Target: T1, RccR-His
# Assay: SPR (ReDCaT); KDPG 100 uM; SPR ReDCaT, 10 mM HEPES pH 7.4, 300 mM NaCl, 3 mM EDTA, 0.05% Tween-20, 25 C; high values mean tight binding
# Details: protein: recombinant; tags: C-terminal His (pET42b), not removed; chain copies: 2; label: captured on SA chip through 20-nt ReDCaT single-stranded 3' overhang of strand 2; dsDNA, one strand shown
row,Sequence,binding signal
1,CTTGTAGTATAACTACAAGCTTGCTACATC,105 %Rmax
2,CTTGTGTAGTTTTACTACTCGTATATACAT,29.9 %Rmax
3,GATGTAGTGCTTGAAAAAAAGCACTACAAA,121 %Rmax
